Consider 40 molecules from PubChem BioAssay (NCI).

This is part of a sample that, as a whole, favours compounds with a hit. Of some 83,000 tested, about 20% had one in any assay.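 Interpretation: 100, growth as untreated; towards 0, rising growth inhibition; 0, no net growth; 0 to -100, cell death. Compounds scoring below 10 were considered active.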 Calls of active or inactive are those of the source.

In the assay the test system is OVCAR-8 ovarian. In words: NCI-60 one-dose screen, 48 h (100 = growth as untreated, 0 = no growth, -100 = all killed). As to conditions: 10 µM unless noted. How it is done: Growth inhibition of the OVCAR-8 human tumor cell line is measured as a screen for anti-cancer activity. Cells are grown in 96 well plates and exposed to the test compound for 48 hours. Compounds are tested at a single concentration, which is 10^-5 M for most compounds. The reported endpoint is percent growth (GI% or GIPRCNT), where numbers from 0 - 100% represent growth inhibition, and numbers from -100% - 0 represent cell death. For example, a value of 40 represents 60% growth inhibition. A value of 0 means no net growth occurred over the course of the experiment. A value of -40 indicates 40% of cells at the beginning of the experiment died by the end of the experiment. A value of -100 means all cells are dead at the end of the experiment.
NCI-60 Human Tumor Cell Lines Screen was performed using the standard one-dose NCI protocol, which is described in more detail at https://dtp.cancer.gov/discovery_development/nci-60/default.htm.
Compounds with GIPRCNT values below 10 were considered active. Activity score was based on GIPRCNT using the following formula: […]
Score is 0 for GIPRCNT values of 100 or above, 50 for GIPRCNT values of 0, and 100 for GIPRCNT values of -100.
On to `CCNC(=O)Oc1ccc(/C(=C(\C)c2ccccc2)c2ccc(OCCN3CCCCC3)cc2)cc1`, for which the growth was 73.6% (inactive).

Regarding `O=C(Nc1ncc(Cc2cc(Cl)ccc2Cl)s1)c1cccs1`, the growth was 74.4% (inactive).

On to `CC(C)=CCC[C@](C)(O)[C@H]1CC[C@]2(C)[C@@H]1CC[C@@H]1[C@@]3(C)C/C(=C/c4ccccc4)C(=O)C(C)(C)[C@@H]3CC[C@]12C`, for which the growth is 93.4% (inactive).

As for `Cn1nc(CC#N)c2c(=N)n(N)cnc21`, the growth is 104% (inactive).

Take `CC1=C(C(=O)/C=C/c2c[nH]c3ccccc23)C(c2ccccc2)NC(=S)N1` (stereo not given): the growth was 101% (inactive).

With `O=C1Nc2ccc(F)cc2/C1=C\c1c(-c2ccccc2)nc2ccccn12`, the growth is 74.7% (inactive).

Regarding `CCN(CC)c1ccc(C(=O)c2ccccc2)cc1`, the growth was 97% (inactive).

With `COc1cc(/C=N/NC(=O)c2cnn3c2NC(c2ccccc2)C3)ccc1OCc1ccccc1` (stereo not given), the growth is 2.7% (active).

Consider `N#Cc1c(-c2ccccc2)nc2c(c(-c3ccccc3)nn2-c2ccccc2)c1-c1ccc(O)cc1`, for which the growth is 56% (inactive).

With `Cc1ccccc1NS(=O)(=O)c1cccc(C(=O)Nc2ccc(Br)cc2)c1`, the growth was 40.5% [25 µM] (inactive).

For the molecule `O=C1C=CC(=O)N1c1cccc(Cl)c1`, the growth was 107% (inactive).

As to `COc1cc2c(cc1OC)C(=O)/C(=C/c1cc(C)c(O)c(C)c1)S2`, the growth was 37% (inactive).

`C[C@H](c1nc2ccc(N)cc2[nH]1)[C@H]1CC[C@H]2[C@@H]3CCC4=CC(=O)CC[C@]4(C)[C@H]3CC[C@]12C`: the growth was 91.4% (inactive).

Regarding `COC(=O)C(OC(C)=O)C(OC(C)=O)c1ccc(OC)c(OC)c1` (stereo not given), the growth is 103% (inactive).

As for `CC(=O)c1ccc(NS(=O)(=O)c2cccc(C(=O)Nc3ccc(Br)cc3)c2)cc1`, the growth is 67.3% [25 µM] (inactive).

For the molecule `CCCCOc1ccc(/C=N/Nc2cc(C)nc3ccc(Br)cc23)cc1`, the growth is -50.1% (active).

As for `COc1ccc(-c2nc(S(=O)(=O)c3ccccc3)c(S(=O)CC(=O)N3CCC(C)CC3)o2)cc1` (stereo not given), the growth was 33.9% (inactive).

Consider `CN(C)c1ccc(C2C(C#N)=C(/N=C/c3ccccc3)Oc3c2ccc2ccccc32)cc1` (stereo not given), for which the growth was 89.6% (inactive).

With `CCOc1ccc(Nc2nc(-c3ccc4c(c3)NC(=O)CO4)cs2)cc1`, the growth is 62.8% (inactive).

As for `O=[N+]([O-])c1ccc(N=Nc2cc(S(=O)(=O)O)c3cccc(S(=O)(=O)O)c3c2O)cc1`, the growth is 108% (inactive).

Take `COc1ccc(/C=C/c2nc(Nc3ccc(Cl)cc3)c3ccccc3n2)cc1`: the growth was 61.4% (inactive).

Regarding `O=C(Nc1ccc(-c2ccc3c(c2)NC(=O)/C3=C\c2ccc[nH]2)cc1)NC1CC1`, the growth was 109% (inactive).

`COc1cc2c(-c3cc4c(cc3CNCCc3ccc5c(c3)OCO5)OCO4)cccc2c(OC)c1O`: the growth was 79.9% (inactive).

Consider `O=C(CCN1CCCC1)Nc1ccc2c(Nc3ccc(F)cc3)c3ccccc3nc2c1`, for which the growth was 4.18% (active).

On to `NS(=O)(=O)c1ccc(CCN2C(=O)C3C(C2=O)C2(Cl)C(Cl)=C(Cl)C3(Cl)C2(Cl)Cl)cc1` (stereo not given), for which the growth was 107% (inactive).

For the molecule `Cc1ccc(-n2nc3c(c(C#N)c2=O)CC(c2ccccc2[N+](=O)[O-])C([N+](=O)[O-])=C3O)cc1` (stereo not given), the growth is 90.2% (inactive).

For the molecule `Cn1cc(CC2CC(=O)N(c3ccccc3)C2=O)sc1=NC(=O)c1ccccc1` (stereo not given), the growth was 104% (inactive).

With `CCOC(=O)c1cc(C(=O)c2ccc(OC)c(OC)c2)n2ccc(/C=C/c3cc[n+](CC(=O)c4ccc(OC)c(OC)c4)cc3)cc12`, the growth is 95.5% (inactive).

On to `CCN(c1ccccc1)S(=O)(=O)c1cc([N+](=O)[O-])ccc1Cl`, for which the growth is 79.8% (inactive).

Consider `COc1ccc(C(=O)c2nc3ccccc3n2CC(=O)c2ccc(F)cc2)cc1`, for which the growth was 89.5% (inactive).

Take `CCOC(=O)/C(C#N)=C1/NNC(=Nc2cccnc2)S1`: the growth was 92.2% (inactive).

As to `CCc1ccc(-c2cn3ccnc3c(-c3ccc4ncn(Cc5ccccc5)c4c3)n2)cc1`, the growth was 69.2% (inactive).

Turning to `Cc1nc2ccc(Cl)cn2c1-c1nnc(SCc2ccc([N+](=O)[O-])cc2)o1`, the growth was 36.8% (inactive).

Turning to `CCCOc1ccc(/C=N/Nc2cc(C)nc3ccc(Br)cc23)cc1`, the growth was 88.2% (inactive).

Regarding `CCOc1ccc(/C=N/Nc2cc(C)nc3ccc(Br)cc23)cc1`, the growth is 90.6% (inactive).

Take `CC(=O)Nc1ccc(-c2ccc3c(c2)NC(=O)/C3=C\c2ccc[nH]2)cc1`: the growth is 99.8% (inactive).

Consider `C=C1C(=O)O[C@H]2[C@H]1CC/C(C(=O)NCCCCCNC(=O)/C1=C/CC[C@@]3(C)O[C@H]3[C@H]3OC(=O)C(=C)[C@@H]3CC1)=C\CC[C@@]1(C)O[C@@H]21`, for which the growth was 103% (inactive).

Consider `O=C(/C(=C\c1ccc([N+](=O)[O-])cc1)S(=O)Cc1ccc(F)cc1)c1ccc(F)cc1` (stereo not given), for which the growth is 29.3% (inactive).

Take `CCCCNC(=O)Oc1ccc(/C(=C(\C)c2ccccc2)c2ccc(OCCN3CCCCC3)cc2)cc1`: the growth is 71.9% (inactive).

With `Oc1ccc(C2c3ccccc3Oc3ccccc32)c2cccnc12`, the growth is 7.16% (active).
